About 7,900 targets were measured; listed, in parts, are those with a hit and a random draw of the rest. About 0.6% of all pairs of compound and target were hits. Values without a mark were called inactive.
How the values were obtained:
Test in all cases: log2 fold change, soluble protein after heating vs DMSO (PISA); higher = thermal stabilisation; K562 cells, 10 uM, 30 min; active = over 0.2 and 3.5 SD of the protein, either way, in both replicates (recomputed)
[1] = compound: CS(=O)(=O)c1ccc(-c2cnc(N)c(C(=O)Nc3ccccc3)n2)cc1
In short: (§1)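 K562 cells at 2×10^6 cells/mL were treated with 10 μM compound for 30 min. Aliquots were heated for 3 min across 48°C-58°C, pooled, and extracted in PBS with 0.5% NP-40 at 4°C; soluble protein was the supernatant after 21,000xg for 90 min. Soluble protein was quantified by TMTpro 16plex LC-MS/MS with channel sums equalised, and reported as log2 fold change in thermal stability against DMSO controls, with values from duplicates.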

crizotinib = compound: C[C@@H](Oc1cc(-c2cnn(C3CCNCC3)c2)cnc1N)c1c(Cl)ccc(F)c1Cl [crizotinib]
In short: as §1

[2] = compound: C[C@@H]1COCCN1C2=NC(=NC(=C2)C3(CC3)S(=O)(=O)C)C4=C5C=CNC5=CC=C4
In short: as §1

[3] = compound: C[C@H](C1=CC=C(C=C1)C(=O)NC2=C3C=CNC3=NC=C2)N
In short: as §1

duvelisib = compound: C[C@H](Nc1ncnc2nc[nH]c12)c1cc2cccc(Cl)c2c(=O)n1-c1ccccc1 [duvelisib]
In short: as §1

gandotinib = compound: Cc1cc(Nc2cc(CN3CCOCC3)c3nc(C)c(Cc4ccc(Cl)cc4F)n3n2)n[nH]1 [gandotinib]
In short: as §1

tozasertib = compound: Cc1cc(Nc2cc(N3CCN(C)CC3)nc(Sc3ccc(NC(=O)C4CC4)cc3)n2)n[nH]1 [tozasertib]
In short: as §1

[4] = compound: Cc1cc(SCc2sc(-c3ccc(C(F)(F)F)cc3)nc2C)ccc1OCC(=O)O
In short: as §1

doramapimod = compound: Cc1ccc(-n2nc(C(C)(C)C)cc2NC(=O)Nc2ccc(OCCN3CCOCC3)c3ccccc23)cc1 [doramapimod]
In short: as §1

ispinesib = compound: Cc1ccc(C(=O)N(CCCN)[C@@H](c2nc3cc(Cl)ccc3c(=O)n2Cc2ccccc2)C(C)C)cc1 [ispinesib]
In short: as §1

bafetinib = compound: Cc1ccc(NC(=O)c2ccc(CN3CC[C@H](N(C)C)C3)c(C(F)(F)F)c2)cc1Nc1nccc(-c2cncnc2)n1 [bafetinib]
In short: as §1

[5] = compound: Cc1cccc(CC(=O)N2CCc3c2ccc(-c2cn(C)c4ncnc(N)c24)c3F)n1
In short: as §1

nilotinib = compound: Cc1cn(-c2cc(NC(=O)c3ccc(C)c(Nc4nccc(-c5cccnc5)n4)c3)cc(C(F)(F)F)c2)cn1 [nilotinib]
In short: as §1

[6] = compound: Cc1nc(Nc2n[nH]c3c2CN(C(=O)N[C@H](CN(C)C)c2ccccc2)C3(C)C)c2sccc2n1
In short: as §1

dasatinib = compound: Cc1nc(Nc2ncc(C(=O)Nc3c(C)cccc3Cl)s2)cc(N2CCN(CCO)CC2)n1 [dasatinib]
In short: as §1

[7] = compound: Cc1ncc(-c2ccnc(Nc3ccc(S(C)(=O)=O)cc3)n2)n1C(C)C
In short: as §1

[8] = compound: Cn1cc(-c2ccc3c(c2)CCN3C(=O)Cc2cccc(C(F)(F)F)c2)c2c(N)ncnc21
In short: as §1

[9] = compound: Cn1cc(-c2ccc3nnc(C(F)(F)c4ccc5ncccc5c4)n3n2)cn1
In short: as §1

tipifarnib = compound: Cn1cncc1[C@@](N)(c1ccc(Cl)cc1)c1ccc2c(c1)c(-c1cccc(Cl)c1)cc(=O)n2C [tipifarnib]
In short: as §1

mubritinib = compound: FC(F)(F)c1ccc(/C=C/c2nc(COc3ccc(CCCCn4ccnn4)cc3)co2)cc1 [mubritinib]
In short: as §1

UniProt Q96PV6, sequence (Q96PV6 whole entry, looked up): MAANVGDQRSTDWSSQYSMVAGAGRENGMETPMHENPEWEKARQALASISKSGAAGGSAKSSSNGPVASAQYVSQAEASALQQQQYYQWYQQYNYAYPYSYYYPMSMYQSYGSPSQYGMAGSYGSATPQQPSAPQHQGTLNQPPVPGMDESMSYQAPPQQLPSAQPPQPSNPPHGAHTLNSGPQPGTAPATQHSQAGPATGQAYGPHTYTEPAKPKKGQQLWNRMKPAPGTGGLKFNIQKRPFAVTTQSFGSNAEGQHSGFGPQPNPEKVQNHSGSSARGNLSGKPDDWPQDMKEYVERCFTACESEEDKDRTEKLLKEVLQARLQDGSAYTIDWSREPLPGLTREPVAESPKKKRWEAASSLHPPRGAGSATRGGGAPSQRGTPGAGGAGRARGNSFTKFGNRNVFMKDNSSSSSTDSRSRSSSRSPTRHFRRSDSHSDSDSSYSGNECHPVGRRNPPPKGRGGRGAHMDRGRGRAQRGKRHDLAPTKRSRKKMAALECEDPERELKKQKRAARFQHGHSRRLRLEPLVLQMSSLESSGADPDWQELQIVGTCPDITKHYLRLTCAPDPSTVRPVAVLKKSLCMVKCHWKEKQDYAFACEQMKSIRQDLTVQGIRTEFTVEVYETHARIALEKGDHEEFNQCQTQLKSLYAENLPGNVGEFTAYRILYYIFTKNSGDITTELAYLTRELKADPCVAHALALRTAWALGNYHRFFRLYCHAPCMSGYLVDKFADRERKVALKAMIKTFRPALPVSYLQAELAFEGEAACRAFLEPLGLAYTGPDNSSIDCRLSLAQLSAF
UniProt Q8IW41, sequence (Q8IW41 whole entry, looked up): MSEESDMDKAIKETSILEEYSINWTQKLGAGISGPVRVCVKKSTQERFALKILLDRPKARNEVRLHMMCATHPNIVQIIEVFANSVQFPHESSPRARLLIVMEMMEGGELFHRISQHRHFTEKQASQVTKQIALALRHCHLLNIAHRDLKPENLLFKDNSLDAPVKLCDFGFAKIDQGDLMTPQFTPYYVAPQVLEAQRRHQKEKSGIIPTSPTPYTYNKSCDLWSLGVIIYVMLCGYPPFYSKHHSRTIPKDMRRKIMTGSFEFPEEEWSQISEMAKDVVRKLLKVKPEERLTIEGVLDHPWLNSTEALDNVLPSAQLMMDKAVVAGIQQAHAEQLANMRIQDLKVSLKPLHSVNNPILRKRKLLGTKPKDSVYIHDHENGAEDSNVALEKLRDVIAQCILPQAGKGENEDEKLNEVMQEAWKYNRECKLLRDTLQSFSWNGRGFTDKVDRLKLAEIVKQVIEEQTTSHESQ
UniProt Q9H3F6, sequence (Q9H3F6 whole entry, looked up): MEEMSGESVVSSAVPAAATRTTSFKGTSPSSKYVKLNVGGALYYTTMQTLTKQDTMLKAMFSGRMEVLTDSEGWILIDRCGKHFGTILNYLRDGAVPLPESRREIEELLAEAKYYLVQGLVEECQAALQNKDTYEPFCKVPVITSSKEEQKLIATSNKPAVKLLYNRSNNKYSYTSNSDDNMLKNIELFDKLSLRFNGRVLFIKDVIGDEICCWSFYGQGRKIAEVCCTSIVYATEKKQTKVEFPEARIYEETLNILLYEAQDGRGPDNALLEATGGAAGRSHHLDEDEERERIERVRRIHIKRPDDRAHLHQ
UniProt Q13257, sequence (Q13257 whole entry, looked up): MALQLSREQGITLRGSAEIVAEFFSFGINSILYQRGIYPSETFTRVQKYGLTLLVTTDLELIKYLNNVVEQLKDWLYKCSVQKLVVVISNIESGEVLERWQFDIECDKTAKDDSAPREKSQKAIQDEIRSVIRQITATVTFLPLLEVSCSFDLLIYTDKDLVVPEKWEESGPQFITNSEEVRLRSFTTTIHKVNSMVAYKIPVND
UniProt Q8TBB5, sequence (Q8TBB5 whole entry, looked up): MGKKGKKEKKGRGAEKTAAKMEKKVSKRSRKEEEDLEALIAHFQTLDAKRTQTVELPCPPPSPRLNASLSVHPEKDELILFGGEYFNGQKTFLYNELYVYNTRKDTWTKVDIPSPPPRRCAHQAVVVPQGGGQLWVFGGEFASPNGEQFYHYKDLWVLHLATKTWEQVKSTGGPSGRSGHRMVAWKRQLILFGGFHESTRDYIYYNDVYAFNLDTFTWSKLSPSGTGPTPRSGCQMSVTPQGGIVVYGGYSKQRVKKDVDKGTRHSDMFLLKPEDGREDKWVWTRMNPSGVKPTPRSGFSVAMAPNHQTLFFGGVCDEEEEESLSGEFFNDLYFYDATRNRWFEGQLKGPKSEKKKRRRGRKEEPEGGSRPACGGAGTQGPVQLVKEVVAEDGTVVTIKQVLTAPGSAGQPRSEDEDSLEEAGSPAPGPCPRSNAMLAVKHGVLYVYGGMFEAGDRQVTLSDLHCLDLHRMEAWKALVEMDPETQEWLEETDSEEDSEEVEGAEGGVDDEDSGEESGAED
UniProt Q8WVP7, sequence (Q8WVP7 whole entry, looked up): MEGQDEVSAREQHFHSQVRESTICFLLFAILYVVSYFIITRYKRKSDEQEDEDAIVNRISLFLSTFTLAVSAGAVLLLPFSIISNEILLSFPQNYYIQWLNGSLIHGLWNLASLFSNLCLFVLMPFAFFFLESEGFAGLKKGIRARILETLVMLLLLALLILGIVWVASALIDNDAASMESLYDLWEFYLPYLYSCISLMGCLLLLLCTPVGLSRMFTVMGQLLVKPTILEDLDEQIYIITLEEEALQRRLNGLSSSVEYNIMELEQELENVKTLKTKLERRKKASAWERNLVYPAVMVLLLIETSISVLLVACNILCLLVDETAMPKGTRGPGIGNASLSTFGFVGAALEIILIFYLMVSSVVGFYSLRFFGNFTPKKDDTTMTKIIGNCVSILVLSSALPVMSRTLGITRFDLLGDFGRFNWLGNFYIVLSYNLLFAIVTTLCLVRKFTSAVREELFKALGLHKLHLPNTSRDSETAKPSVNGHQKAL
UniProt O95140, sequence (O95140 whole entry, looked up): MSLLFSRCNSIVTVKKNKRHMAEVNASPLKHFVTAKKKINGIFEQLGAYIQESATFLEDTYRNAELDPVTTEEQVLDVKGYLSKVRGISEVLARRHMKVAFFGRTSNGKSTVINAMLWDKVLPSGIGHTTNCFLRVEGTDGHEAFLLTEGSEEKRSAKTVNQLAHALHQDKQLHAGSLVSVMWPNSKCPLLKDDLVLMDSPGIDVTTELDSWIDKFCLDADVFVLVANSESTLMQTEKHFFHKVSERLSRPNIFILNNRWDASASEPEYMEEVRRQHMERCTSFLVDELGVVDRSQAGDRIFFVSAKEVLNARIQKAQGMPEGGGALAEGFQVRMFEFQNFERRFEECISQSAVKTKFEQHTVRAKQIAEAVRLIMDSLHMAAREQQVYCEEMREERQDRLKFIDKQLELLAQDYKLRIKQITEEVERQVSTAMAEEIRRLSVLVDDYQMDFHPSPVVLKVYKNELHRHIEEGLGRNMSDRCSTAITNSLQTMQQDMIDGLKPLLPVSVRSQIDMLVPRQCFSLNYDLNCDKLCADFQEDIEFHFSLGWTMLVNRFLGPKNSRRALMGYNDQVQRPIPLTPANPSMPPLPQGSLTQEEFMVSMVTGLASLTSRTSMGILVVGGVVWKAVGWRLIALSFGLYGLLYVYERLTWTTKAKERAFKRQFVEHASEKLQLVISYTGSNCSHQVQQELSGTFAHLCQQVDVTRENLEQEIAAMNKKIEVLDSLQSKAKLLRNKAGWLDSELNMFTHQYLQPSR
UniProt O15066, sequence (O15066 whole entry, looked up): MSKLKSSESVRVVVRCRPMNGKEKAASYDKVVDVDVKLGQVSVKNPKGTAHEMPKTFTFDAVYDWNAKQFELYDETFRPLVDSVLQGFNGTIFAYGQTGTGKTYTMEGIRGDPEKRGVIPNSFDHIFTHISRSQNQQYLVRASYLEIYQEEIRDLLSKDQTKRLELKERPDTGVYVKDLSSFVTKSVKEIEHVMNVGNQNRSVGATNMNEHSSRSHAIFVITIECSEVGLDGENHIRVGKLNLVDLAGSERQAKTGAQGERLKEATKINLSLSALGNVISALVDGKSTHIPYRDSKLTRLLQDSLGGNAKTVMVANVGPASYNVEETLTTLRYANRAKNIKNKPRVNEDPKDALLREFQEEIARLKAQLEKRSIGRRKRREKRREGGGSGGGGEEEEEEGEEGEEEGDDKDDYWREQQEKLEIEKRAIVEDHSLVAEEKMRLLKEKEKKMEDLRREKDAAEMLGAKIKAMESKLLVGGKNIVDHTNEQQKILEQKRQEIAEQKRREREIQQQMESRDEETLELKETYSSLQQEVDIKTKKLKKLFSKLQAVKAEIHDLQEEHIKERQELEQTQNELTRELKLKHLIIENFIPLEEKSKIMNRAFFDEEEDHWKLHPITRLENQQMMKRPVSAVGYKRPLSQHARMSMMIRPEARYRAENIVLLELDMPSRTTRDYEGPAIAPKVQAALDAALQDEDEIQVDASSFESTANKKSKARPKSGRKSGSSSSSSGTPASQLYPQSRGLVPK
UniProt Q86X29, sequence (Q86X29 whole entry, looked up): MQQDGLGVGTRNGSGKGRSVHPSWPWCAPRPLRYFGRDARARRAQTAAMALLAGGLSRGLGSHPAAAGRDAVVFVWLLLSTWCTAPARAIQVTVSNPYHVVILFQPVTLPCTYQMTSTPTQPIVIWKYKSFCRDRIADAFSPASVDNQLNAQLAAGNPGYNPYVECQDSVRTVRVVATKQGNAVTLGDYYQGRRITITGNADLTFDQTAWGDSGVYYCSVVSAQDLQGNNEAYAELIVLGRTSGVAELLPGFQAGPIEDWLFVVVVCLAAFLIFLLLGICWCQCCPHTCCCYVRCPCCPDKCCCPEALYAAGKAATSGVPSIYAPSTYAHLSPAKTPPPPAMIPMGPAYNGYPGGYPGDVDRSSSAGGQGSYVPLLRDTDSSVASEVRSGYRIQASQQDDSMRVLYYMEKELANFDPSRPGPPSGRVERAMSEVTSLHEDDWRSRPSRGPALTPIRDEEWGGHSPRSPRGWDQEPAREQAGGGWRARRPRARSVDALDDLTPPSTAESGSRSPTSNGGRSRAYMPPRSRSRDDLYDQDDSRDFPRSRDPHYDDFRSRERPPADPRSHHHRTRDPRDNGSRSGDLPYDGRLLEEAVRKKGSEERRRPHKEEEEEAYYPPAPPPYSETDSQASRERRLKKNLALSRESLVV

Target | log2 fold change [1] | log2 fold change (crizotinib) | log2 fold change [2] | log2 fold change [3] | log2 fold change (duvelisib) | log2 fold change (gandotinib) | log2 fold change (tozasertib) | log2 fold change [4] | log2 fold change (doramapimod) | log2 fold change (ispinesib) | log2 fold change (bafetinib) | log2 fold change [5] | log2 fold change (nilotinib) | log2 fold change [6] | log2 fold change (dasatinib) | log2 fold change [7] | log2 fold change [8] | log2 fold change [9] | log2 fold change (tipifarnib) | log2 fold change (mubritinib)
LARP7 isoform 3 (UniProt Q4G0J3) | -0.001 | 0.022 | 0.068 | -0.077 | -0.013 | -0.065 | 0.071 | 0.088 | 0.012 | -0.007 | -0.045 | 0.041 | 0.01 | -0.298 (active) | -0.063 | -0.249 | 0.021 | 0.029 | 0.021 | -0.05
IMMT isoform 2 (UniProt Q16891) | -0.042 | -0.152 | 0.046 | -0.115 | -0.003 | -0.075 | -0.019 | -0.087 | -0.034 | -0.031 | -0.081 | 0.11 | -0.007 | -0.002 | 0.144 | -0.022 | -0.037 | 0.037 | 0.065 | 0.066
JMJD6 isoform 3 (UniProt Q6NYC1) | -0.037 | 0.046 | 0.046 | -0.034 | 0.002 | -0.147 | 0.024 | 0.029 | 0.005 | 0.039 | -0.067 | 0.06 | -0.011 | -0.254 | -0.009 | -0.098 | -0.008 | -0.047 | 0.036 | -0.065
MAP4 (UniProt E7EVA0) | 0.023 | -0.02 | -0.222 | 0.231 | -0.084 | -0.001 | 0.124 | -0.017 | 0.136 | -0.134 | 0.311 | -0.028 | -0.014 | 0.015 | 0.168 | -0.018 | -0.166 | -0.036 | 0.019 | 0.055
KLHDC4 (UniProt Q8TBB5) | 0.093 | 0.157 | -0.07 | 0.111 | -0.091 | 0.041 | 0.025 | 0.039 | 0.069 | 0 | 0.012 | -0.018 | 0 | -0.067 | 0.107 | 0.156 | -0.175 | -0.23 | 0.106 | -0.333
KIF3B (UniProt O15066) | -0.004 | -0.018 | 0.054 | 0.03 | 0.05 | -0.199 | -0.051 | -0.023 | 0.076 | 0.04 | 0.007 | 0.122 |  |  | -0.06 |  | 0.002 | -0.048 | -0.07 | 0.115
KCTD10 (UniProt Q9H3F6) | -0.035 | 0.097 | -0.027 | -0.13 | 0.05 | 0.042 | 0.035 | -0.01 | -0.042 | 0.108 | -0.059 | -0.036 | 0.002 | -0.088 | 0.056 | 0.074 | 0.012 | 0.153 | 0.058 | -0.009
LENG8 (UniProt Q96PV6) | 0.022 | -0.342 | 0.112 | 0.107 | -0.005 | -0.094 | -0.016 | 0.055 | 0.039 | 0.241 | -0.088 | 0.112 | 0.006 | -0.036 | -0.388 | -0.146 | -0.039 | -0.031 |  | 0.032
LTN1 isoform 3 (UniProt O94822) | -0.049 | -0.136 | -0.077 | 0.128 | -0.05 | -0.234 | 0.012 | 0.11 | 0.021 | -0.229 | -0.036 | 0.039 | -0.079 | -0.031 | -0.122 | -0.052 | -0.09 | -0.042 | -0.151 | -0.009
MAPKAPK5 (UniProt Q8IW41) | 0.012 | -0.046 | 0.027 | 0.069 | 0.056 | 0.297 | -0.042 | -0.013 | 0.141 | -0.017 | 0.123 | -0.014 | 0.057 | -0.035 | -0.031 | 0.052 | -0.065 | -0.074 | -0.083 | 0.075
LRBA, A0A494BZW2 | 0.013 | -0.053 | 0.114 | 0.104 | -0.057 | 0.041 | -0.055 | -0.004 | 0.036 | -0.182 | -0.041 | 0.044 | 0.019 | -0.016 | -0.144 | 0.053 | -0.076 | 0.123 | -0.26 | -0.03
MAD2L1 (UniProt Q13257) | 0.02 | -0.076 | 0.092 | -0.004 | 0.024 | -0.139 | 0.101 | 0.037 | 0.034 | -0.023 | -0.054 | 0.018 | -0.082 | -0.042 | -0.06 | -0.012 | -0.001 | 0.009 | -0.055 | 0.042
MFN2 (UniProt O95140) | 0.028 | -0.109 | 0 | 0.022 | -0.048 | 0.028 | -0.013 | 0.041 | 0.039 | -0.208 | -0.106 | 0.068 | -0.002 | -0.022 | -0.024 | -0.01 | -0.004 | 0.018 | -0.004 | 0.019
LSR (UniProt Q86X29) | 0.08 | 0.043 | 0.009 | -0.025 | 0.061 | -0.012 | -0.044 | -0.031 | 0.04 | 0.027 | 0.068 | -0.057 | 0.024 | -0.254 (active) | 0.003 | 0.009 | 0.072 | 0.018 | 0.011 | 0.01
LMBR1 isoform 3 (UniProt Q8WVP7) | 0.086 | -0.198 | 0.019 | -0.05 | 0.095 | -0.812 (active) | 0.028 | 0.04 | 0.032 | -0.477 | -0.182 | 0.007 |  |  | 0.012 |  | 0.093 | -0.143 | -0.044 | 0.063
LNPEP (UniProt Q9UIQ6) | 0.028 | 0.015 | 0.023 | -0.053 | 0.053 | 0.028 | -0.023 | -0.008 | -0.013 | -0.039 | -0.056 | -0.007 | 0.017 | 0.026 | 0.033 | -0.024 | 0.014 | -0.007 | 0.008 | 0.035

— the supplement of paper PMC10849652
